Measured values published in paper PMC7862700, “An all-to-all approach to the identification of sequence-specific readers for epigenetic DNA modifications on cytosine”.

What was measured:
Assay in all cases: DAPPL (digital affinity profiling via proximity ligation, sequencing); 10 mM Tris-HCl pH 7.5, 50 mM NaCl, 1 mM DTT, 4% glycerol, room temperature, 30 min; GST-TFs on glutathione beads, 16-mer random dsDNA library, 0.1% formaldehyde crosslink after washing; high values mean tight binding
FEV = biological target: T1, FEV (Homo sapiens, UniProt Q99581 1-238); conditions: protein: recombinant; tags: N-terminal GST; dsDNA, one strand shown
T1 sequence: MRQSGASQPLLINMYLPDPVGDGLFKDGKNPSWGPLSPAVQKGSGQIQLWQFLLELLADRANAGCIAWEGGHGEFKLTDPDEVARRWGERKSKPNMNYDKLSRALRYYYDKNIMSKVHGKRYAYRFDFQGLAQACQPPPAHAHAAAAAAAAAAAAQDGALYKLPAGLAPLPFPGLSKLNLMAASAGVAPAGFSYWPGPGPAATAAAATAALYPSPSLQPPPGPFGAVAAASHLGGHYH
How it was run: (§1)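 Sequencing on an Illumina NextSeq500 followed washing, crosslinking with 0.1% formaldehyde, proximity ligation (BsaI/T4 ligase, 1 h, 37 °C) and PCR amplification of pools that had been incubated for 30 min at room temperature with 200 nmole of a random double-stranded 16-mer DNA library in Tris/NaCl/DTT/glycerol buffer. Each pool held DNA-barcoded human transcription factors, expressed in yeast as GST fusions and captured on glutathione beads, plus a tag-only sample. Binding signal is a hexamer's read frequency for a factor divided by its frequency in the tag-only sample.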

ETV5 = ETV5 (Homo sapiens, UniProt P41161 1-510); conditions: protein: recombinant; tags: N-terminal GST; dsDNA, one strand shown
ETV5, sequence (P41161 whole entry): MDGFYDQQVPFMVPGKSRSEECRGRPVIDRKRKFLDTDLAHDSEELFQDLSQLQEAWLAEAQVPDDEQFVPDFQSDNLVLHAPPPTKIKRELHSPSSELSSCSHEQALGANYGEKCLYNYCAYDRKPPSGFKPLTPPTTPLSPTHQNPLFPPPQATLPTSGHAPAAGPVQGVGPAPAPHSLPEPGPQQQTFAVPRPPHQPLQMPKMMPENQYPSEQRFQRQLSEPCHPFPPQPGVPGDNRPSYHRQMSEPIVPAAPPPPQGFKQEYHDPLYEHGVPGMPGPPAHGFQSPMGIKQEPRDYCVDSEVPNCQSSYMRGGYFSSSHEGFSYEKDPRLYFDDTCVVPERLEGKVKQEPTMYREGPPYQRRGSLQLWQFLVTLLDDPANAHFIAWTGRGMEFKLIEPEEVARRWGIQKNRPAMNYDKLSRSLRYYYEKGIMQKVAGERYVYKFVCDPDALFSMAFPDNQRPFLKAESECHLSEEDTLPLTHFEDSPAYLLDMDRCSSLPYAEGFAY
How it was run: as §1

HSF1 = HSF1 (Homo sapiens, UniProt Q00613 1-529); conditions: protein: recombinant; tags: N-terminal GST; chain copies: 3; dsDNA, one strand shown
HSF1, sequence (Q00613 whole entry): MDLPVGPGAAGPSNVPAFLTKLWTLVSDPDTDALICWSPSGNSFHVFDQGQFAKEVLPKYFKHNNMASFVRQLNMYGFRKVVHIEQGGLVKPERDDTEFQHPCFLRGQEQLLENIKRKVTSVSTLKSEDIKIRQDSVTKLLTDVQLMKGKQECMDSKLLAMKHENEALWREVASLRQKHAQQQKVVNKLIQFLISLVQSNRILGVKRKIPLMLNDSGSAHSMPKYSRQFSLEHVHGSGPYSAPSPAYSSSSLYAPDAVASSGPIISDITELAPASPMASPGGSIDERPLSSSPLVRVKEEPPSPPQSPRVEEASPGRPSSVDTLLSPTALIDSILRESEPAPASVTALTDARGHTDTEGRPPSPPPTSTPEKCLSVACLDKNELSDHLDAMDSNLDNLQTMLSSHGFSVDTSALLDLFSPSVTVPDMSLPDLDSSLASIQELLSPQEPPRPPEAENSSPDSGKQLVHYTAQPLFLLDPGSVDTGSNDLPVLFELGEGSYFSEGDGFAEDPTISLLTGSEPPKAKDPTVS
How it was run: as §1

SPIC = biological target: T2, SPIC (Homo sapiens, UniProt Q8N5J4 1-248); conditions: protein: recombinant; tags: N-terminal GST; dsDNA, one strand shown
T2 sequence: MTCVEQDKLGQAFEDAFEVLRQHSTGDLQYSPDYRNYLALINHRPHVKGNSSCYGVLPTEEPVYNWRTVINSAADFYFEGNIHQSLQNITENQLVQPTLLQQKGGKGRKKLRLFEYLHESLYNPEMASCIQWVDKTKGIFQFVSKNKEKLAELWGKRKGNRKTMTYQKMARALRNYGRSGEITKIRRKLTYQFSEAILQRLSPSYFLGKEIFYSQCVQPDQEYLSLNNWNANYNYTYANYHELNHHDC
How it was run: as §1

ELF4 = ELF4 (Homo sapiens, UniProt Q99607 1-663); conditions: protein: recombinant; tags: N-terminal GST; dsDNA, one strand shown
ELF4, sequence (Q99607 whole entry): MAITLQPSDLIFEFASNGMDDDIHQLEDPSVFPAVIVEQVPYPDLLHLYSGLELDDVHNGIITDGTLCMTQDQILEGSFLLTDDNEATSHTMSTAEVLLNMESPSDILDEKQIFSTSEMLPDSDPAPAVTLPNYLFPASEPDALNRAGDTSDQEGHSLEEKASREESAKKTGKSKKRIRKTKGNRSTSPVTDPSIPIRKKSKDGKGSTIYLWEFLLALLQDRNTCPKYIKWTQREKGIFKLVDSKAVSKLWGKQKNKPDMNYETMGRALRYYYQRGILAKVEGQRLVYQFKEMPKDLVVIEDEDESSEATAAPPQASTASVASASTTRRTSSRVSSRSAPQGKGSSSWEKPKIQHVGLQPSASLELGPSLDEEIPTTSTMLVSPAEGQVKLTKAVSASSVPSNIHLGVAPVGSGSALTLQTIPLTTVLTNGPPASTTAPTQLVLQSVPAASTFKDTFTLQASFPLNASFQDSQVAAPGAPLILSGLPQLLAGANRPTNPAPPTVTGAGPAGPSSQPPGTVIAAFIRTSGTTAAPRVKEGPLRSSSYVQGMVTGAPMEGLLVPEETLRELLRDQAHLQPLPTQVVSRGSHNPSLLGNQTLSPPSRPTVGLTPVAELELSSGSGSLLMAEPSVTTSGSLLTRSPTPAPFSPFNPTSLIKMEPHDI
How it was run: as §1

ELK4 = biological target: T3, ELK4 (Homo sapiens, UniProt P28324-2 1-405); conditions: protein: recombinant; tags: N-terminal GST; dsDNA, one strand shown
T3 sequence: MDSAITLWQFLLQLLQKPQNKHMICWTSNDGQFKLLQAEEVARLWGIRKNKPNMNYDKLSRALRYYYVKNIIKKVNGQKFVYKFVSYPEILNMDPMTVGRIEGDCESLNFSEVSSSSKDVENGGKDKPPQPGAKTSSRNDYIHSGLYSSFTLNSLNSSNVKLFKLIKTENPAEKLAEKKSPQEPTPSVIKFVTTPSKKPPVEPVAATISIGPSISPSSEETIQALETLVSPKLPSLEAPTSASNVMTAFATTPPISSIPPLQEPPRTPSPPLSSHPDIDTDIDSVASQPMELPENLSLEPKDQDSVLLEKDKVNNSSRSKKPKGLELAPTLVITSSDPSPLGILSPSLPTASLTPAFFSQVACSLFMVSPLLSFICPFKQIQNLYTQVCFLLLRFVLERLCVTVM
How it was run: as §1

ETV2 = biological target: T4, ETV2 (Homo sapiens, UniProt O00321 1-342); conditions: protein: recombinant; tags: N-terminal GST; dsDNA, one strand shown
T4 sequence: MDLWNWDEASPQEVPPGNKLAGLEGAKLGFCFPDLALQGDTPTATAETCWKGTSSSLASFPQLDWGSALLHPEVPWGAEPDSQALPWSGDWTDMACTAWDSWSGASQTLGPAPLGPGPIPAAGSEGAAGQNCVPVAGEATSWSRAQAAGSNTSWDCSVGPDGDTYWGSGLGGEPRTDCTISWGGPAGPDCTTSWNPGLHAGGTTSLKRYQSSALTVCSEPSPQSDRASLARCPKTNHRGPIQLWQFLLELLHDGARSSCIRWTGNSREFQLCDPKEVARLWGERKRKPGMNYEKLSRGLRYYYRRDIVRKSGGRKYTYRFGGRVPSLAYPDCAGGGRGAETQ
How it was run: as §1

ELF3 = biological target: T5, ELF3 (Homo sapiens, UniProt P78545 1-371); conditions: protein: recombinant; tags: N-terminal GST; dsDNA, one strand shown
T5 sequence: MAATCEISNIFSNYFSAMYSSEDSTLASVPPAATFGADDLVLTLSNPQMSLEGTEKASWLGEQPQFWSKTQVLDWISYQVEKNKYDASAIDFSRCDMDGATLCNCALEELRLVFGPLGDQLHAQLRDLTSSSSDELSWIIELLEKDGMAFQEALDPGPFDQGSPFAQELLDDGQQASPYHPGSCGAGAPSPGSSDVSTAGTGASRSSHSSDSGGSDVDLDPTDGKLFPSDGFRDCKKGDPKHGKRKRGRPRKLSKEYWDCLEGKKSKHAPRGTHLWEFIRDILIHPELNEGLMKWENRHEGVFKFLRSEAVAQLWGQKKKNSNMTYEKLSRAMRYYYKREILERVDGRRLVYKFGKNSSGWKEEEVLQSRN
How it was run: as §1

CRX = CRX (Homo sapiens, UniProt O43186 1-299); conditions: protein: recombinant; tags: N-terminal GST; dsDNA, one strand shown
CRX, sequence (O43186 whole entry): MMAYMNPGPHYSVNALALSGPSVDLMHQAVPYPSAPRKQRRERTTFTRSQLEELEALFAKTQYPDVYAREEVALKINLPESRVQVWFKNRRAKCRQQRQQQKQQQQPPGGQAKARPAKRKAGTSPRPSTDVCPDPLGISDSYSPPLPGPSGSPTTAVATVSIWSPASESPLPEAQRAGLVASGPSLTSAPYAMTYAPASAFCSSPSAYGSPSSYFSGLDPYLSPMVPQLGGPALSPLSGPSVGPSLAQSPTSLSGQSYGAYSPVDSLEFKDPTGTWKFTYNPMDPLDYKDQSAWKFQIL
How it was run: as §1

ETV1 = ETV1 (Homo sapiens, UniProt P50549 1-477); conditions: protein: recombinant; tags: N-terminal GST; dsDNA, one strand shown
ETV1, sequence (P50549 whole entry): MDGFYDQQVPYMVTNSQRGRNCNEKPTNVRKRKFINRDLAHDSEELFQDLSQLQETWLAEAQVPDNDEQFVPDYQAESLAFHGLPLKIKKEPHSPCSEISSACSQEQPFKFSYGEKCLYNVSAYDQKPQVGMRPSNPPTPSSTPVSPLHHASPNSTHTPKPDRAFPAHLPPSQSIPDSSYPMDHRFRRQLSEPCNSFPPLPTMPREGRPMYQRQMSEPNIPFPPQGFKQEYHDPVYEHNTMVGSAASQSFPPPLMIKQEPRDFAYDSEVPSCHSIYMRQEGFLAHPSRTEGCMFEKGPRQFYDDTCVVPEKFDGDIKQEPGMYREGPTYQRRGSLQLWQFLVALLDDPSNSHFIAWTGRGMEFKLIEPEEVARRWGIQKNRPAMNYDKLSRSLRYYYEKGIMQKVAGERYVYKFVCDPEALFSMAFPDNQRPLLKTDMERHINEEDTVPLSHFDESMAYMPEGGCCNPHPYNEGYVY
How it was run: as §1

ERF = biological target: T6, ERF (Homo sapiens, UniProt P50548 1-548); conditions: protein: recombinant; tags: N-terminal GST; dsDNA, one strand shown
T6 sequence: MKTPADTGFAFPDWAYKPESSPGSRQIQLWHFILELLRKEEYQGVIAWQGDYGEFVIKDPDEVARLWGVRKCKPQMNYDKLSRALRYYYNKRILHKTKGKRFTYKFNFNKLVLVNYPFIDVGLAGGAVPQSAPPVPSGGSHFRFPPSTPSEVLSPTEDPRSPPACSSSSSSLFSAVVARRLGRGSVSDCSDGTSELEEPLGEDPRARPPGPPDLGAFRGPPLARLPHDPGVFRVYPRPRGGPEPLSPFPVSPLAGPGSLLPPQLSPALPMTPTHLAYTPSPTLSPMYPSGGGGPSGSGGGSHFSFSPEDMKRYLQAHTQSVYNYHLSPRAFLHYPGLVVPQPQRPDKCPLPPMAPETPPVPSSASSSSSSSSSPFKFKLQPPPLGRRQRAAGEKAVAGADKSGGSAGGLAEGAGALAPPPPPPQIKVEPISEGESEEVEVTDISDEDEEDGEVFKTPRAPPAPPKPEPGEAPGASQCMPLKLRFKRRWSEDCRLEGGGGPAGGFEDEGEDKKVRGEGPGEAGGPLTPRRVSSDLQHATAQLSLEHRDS
How it was run: as §1

ETV3L = biological target: T7, ETV3L (Homo sapiens, UniProt Q6ZN32 1-361); conditions: protein: recombinant; tags: N-terminal GST; dsDNA, one strand shown
T7 sequence: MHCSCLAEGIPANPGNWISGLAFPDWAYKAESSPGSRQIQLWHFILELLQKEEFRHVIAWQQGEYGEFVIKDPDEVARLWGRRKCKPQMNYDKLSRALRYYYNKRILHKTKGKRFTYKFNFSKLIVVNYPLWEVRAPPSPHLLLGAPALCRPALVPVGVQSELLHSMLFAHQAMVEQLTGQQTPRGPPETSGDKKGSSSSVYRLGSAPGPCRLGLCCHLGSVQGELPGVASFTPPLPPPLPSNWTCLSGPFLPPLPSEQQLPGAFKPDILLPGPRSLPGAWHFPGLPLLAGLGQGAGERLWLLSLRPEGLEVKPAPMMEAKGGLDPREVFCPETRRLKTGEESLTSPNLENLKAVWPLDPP
How it was run: as §1

ETS2 = biological target: T8, ETS2 (Homo sapiens, UniProt P15036 1-469); conditions: protein: recombinant; tags: N-terminal GST; dsDNA, one strand shown
T8 sequence: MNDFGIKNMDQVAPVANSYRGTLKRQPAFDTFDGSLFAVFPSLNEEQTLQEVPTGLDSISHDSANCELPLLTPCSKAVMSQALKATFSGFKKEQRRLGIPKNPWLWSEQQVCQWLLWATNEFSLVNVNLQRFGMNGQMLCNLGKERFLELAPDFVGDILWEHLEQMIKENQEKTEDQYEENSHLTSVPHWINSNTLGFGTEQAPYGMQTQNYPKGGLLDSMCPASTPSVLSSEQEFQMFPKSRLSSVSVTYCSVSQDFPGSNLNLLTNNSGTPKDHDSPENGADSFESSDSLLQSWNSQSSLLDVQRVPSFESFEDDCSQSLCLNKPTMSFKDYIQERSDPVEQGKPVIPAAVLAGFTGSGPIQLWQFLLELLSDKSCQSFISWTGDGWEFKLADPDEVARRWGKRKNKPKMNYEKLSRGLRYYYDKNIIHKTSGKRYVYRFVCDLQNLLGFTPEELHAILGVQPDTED
How it was run: as §1

SPDEF = biological target: T9, SPDEF (Homo sapiens, UniProt O95238 1-335); conditions: protein: recombinant; tags: N-terminal GST; dsDNA, one strand shown
T9 sequence: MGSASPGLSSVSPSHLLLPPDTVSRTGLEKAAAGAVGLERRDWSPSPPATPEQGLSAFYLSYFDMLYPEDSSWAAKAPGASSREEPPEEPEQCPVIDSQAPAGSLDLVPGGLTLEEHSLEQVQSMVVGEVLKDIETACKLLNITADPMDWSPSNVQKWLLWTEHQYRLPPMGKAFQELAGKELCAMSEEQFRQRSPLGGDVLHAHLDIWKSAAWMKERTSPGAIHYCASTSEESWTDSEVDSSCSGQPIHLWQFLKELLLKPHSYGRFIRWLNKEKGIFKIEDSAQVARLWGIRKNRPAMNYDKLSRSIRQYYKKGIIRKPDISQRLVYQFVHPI
How it was run: as §1

ETV7 = biological target: T10, ETV7 (Homo sapiens, UniProt Q9Y603 1-341); conditions: protein: recombinant; tags: N-terminal GST; dsDNA, one strand shown
T10 sequence: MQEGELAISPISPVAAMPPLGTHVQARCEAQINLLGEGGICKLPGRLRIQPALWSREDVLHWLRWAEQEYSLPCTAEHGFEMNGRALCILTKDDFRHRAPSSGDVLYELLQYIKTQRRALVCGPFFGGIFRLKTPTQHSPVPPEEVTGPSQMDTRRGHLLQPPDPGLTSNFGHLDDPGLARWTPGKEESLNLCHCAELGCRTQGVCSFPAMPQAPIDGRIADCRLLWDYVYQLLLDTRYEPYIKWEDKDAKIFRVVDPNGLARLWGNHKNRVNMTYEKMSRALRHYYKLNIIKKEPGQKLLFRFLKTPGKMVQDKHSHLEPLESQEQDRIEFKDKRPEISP
How it was run: as §1

ELF5 = biological target: T11, ELF5 (Homo sapiens, UniProt Q9UKW6-2 1-255); conditions: protein: recombinant; tags: N-terminal GST; dsDNA, one strand shown
T11 sequence: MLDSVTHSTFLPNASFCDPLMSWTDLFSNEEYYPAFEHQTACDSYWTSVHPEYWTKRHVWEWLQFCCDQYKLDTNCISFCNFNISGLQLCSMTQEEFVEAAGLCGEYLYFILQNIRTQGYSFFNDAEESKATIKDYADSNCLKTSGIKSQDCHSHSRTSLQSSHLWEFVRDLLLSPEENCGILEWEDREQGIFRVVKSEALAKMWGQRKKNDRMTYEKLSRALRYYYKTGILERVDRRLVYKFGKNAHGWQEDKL
How it was run: as §1

ETV3 = biological target: T12, ETV3 (Homo sapiens, UniProt P41162-2 1-143); conditions: protein: recombinant; tags: N-terminal GST; dsDNA, one strand shown
T12 sequence: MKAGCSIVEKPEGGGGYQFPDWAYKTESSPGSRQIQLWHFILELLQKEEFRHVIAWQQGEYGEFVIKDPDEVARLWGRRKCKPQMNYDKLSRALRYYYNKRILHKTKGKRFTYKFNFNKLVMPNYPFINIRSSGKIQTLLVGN
How it was run: as §1

ETV6 = ETV6 (Homo sapiens, UniProt P41212 1-452); conditions: protein: recombinant; tags: N-terminal GST; dsDNA, one strand shown
ETV6, sequence (P41212 whole entry): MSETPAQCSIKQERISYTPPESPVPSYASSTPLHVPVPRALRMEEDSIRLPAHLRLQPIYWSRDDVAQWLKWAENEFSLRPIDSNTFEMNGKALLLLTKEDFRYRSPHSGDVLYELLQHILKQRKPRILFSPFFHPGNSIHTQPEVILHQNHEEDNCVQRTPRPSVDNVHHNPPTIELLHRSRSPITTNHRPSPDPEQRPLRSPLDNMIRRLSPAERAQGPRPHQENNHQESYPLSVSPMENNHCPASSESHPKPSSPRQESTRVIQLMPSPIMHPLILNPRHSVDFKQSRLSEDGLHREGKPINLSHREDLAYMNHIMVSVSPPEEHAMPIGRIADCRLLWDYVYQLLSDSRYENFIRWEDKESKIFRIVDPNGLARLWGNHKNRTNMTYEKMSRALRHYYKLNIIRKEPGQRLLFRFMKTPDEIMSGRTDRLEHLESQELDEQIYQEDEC
How it was run: as §1

With AACTAT the binding signal (FEV) was 1.31 fold enrichment (6-mer frequency, TF over GST control), the binding signal (ETV5) was 1.37 fold enrichment (6-mer frequency, TF over GST control) and the binding signal (HSF1) was 1.33 fold enrichment (6-mer frequency, TF over GST control). The binding signal (SPIC) was 1.43 fold enrichment (6-mer frequency, TF over GST control), the binding signal (ELF4) was 1.36 fold enrichment (6-mer frequency, TF over GST control) and the binding signal (ELK4) was 1.45 fold enrichment (6-mer frequency, TF over GST control). For the same sequence, the binding signal (ETV2) was 1.49 fold enrichment (6-mer frequency, TF over GST control), the binding signal (ELF3) was 1.26 fold enrichment (6-mer frequency, TF over GST control) and the binding signal (CRX) was 1.26 fold enrichment (6-mer frequency, TF over GST control). For the same sequence, the binding signal (ETV1) was 1.43 fold enrichment (6-mer frequency, TF over GST control), the binding signal (ERF) was 1.17 fold enrichment (6-mer frequency, TF over GST control) and the binding signal (ETV3L) was 1.28 fold enrichment (6-mer frequency, TF over GST control). The binding signal (ETS2) was 1.45 fold enrichment (6-mer frequency, TF over GST control), the binding signal (SPDEF) was 1.42 fold enrichment (6-mer frequency, TF over GST control) and the binding signal (ETV7) was 1.38 fold enrichment (6-mer frequency, TF over GST control). For the same sequence, the binding signal (ELF5) was 1.45 fold enrichment (6-mer frequency, TF over GST control), the binding signal (ETV3) was 1.28 fold enrichment (6-mer frequency, TF over GST control) and the binding signal (ETV6) was 1.33 fold enrichment (6-mer frequency, TF over GST control).
